From PubChem BioAssay
MPTP block = mitochondrial permeability transition pore inhibitors, primary screen, biochemical, isolated mouse mitochondria, absorbance | Ca2+ swelling absorbance, 30 min | inhibition, % at 10 µM | 360,000 compounds, 1.4% hits | AID 602449, 2012;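 active = inhibition of 50% or more, scaled per plate between neutral and stimulator controls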;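 note: 0% = DMSO wells given calcium and 100% = 1 mM EGTA wells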
SUMO Mot1 rescue = yeast Mot1-301 growth rescue at high temperature, primary screen, SUMOylation pathway inhibitor project, S. cerevisiae, ATP luminescence, 38.5C. growth rescue, % at 18.8 µM. S. cerevisiae Mot1-301 growth rescue; percent above DMSO median, 100 means doubled. 320,000 compounds, 1% hits. AID 2716, 2010;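 active = every valid replicate shows activation above 250% relative to neutral control wells; inactive = the rest, any valid replicate at or below 250%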;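 note: OY570 slx delta 5 strain wells were the positive control but not used for scaling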
Cardio protect = cardioprotection against H2O2-induced cell death, primary screen, uHTS, H9c2 cells, ATPLite luminescence; AID 588492, 2011; H9c2 cardiomyocytes, H2O2 injury protection, 2 h; 360,000 compounds, 0.63% hits; protection from H2O2 cell death, % at 20 µM;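 active = compounds giving at least 50% protection of heart cells from peroxide-induced death in the single-dose screen, raw or plate-pattern-corrected value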;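 note: 0% = DMSO wells with peroxide and 100% = DMSO wells without peroxide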
FAS TE block = FAS thioesterase domain inhibitors, primary screen, biochemical, fluorescence intensity, uHTS. Fatty acid synthase (Homo sapiens), P49327. recombinant FAS-TE, OMFH fluorogenic substrate, fluorescence endpoint. inhibition, % at 15 µM. 360,000 compounds, 0.67% hits;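 active = compounds whose normalised, plate-corrected inhibition of enzyme fluorescence in the single-dose primary screen is 50% or more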;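 note: 0% = DMSO with enzyme and 100% = substrate without enzyme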
aDG glyco act = activators of alpha-DG glycosylation, primary screen, uHTS, Pro5-aDG cells, AlphaScreen. activation, % at 10 µM. alpha-DG glycosylation AlphaScreen (IIH6); 0% Pro5, 100% B10-LARGE cell signal. 360,000 compounds, 0.22% hits;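 active = activation of at least 8% versus controls, or a plate z-score of at least 8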;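 note: Pro5 are CHO cells carrying HIG-tagged alpha-DG that lacks glycosylation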
Yeast superoxide = reduction of superoxide in aged yeast, primary screen, HTS; S. cerevisiae aged cells, superoxide DHE fluorescence; stronger effect = lower value; superoxide response (% of plate mean), % at 10 µM; 330,000 compounds, 0.18% hits; AID 2690, 2010;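 active = superoxide response under a set limit, about three screen SD below normal, cut at about 65% in these data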;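 note: yeast aged for seven days with compound at 30 °C before DHE staining; 100% = average MFI of all compound-treated wells on the plate with controls excluded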
MPTP counter = fluorescence retest of MPTP screen hits in isolated mitochondria, single concentration; shares compounds with MPTP block; membrane potential, Rhodamine 123 fluorescence; inhibition, % at 10 µM; 5,000 compounds, 78% hits; AID 624504, 2012; in the data active = inhibition above about 22%;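 note: 0% = DMSO vehicle and 100% = positive control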
MPTP swell DR = mitochondrial permeability transition pore inhibitors, dose response, biochemical, absorbance, uHTS hits | isolated mitochondria swelling | IC50, µM | 780 compounds, 58% hits | AID 651561, 2012 | shares compounds with MPTP block; in the data active = IC50 below about 20 µM
MPTP cs DR = fluorescent counter-screen in isolated mitochondria, dose response, counter-screen for MPTP inhibitor project, biochemical, fluorescence, uHTS hits; shares compounds with MPTP block; isolated mitochondria counterscreen, fluorescence read-out; 780 compounds, 49% hits; IC50, µM; AID 651564, 2012; in the data active = IC50 below about 80 µM
Numbers without * were called inactive; i = inactive; nt = not tested or not shown. Rows were chosen to be rich in hits. Some 3.8% of all compounds tested hit in one or more screens of this group.

SMILES	MPTP block	SUMO Mot1 rescue	Cardio protect	FAS TE block	aDG glyco act	Yeast superoxide	MPTP counter	others
Cc1ccc(NC(=O)Nc2nnc(Cc3ccc([N+](=O)[O-])cc3)s2)cc1C	86*	14	-12	-6	0	83	63*
Cc1nn(Cc2ccc(Cl)cc2)c(=O)n1N(C)c1ncc(C(F)(F)F)cc1Cl	-1	-5	-2	49	0	93	nt
Cc1cccc(NC(=S)NNC(=O)COc2ccc(Cl)cc2Cl)c1	55*	-17	-10	12	0	96	52*
CCOc1ccc(OCCSc2nc3ccccc3[nH]2)cc1	16	7	-22	8	1	80	nt
O=[N+]([O-])c1ccc(N2CCCC2)c([N+](=O)[O-])c1	0	nt	-3	8	0	nt	nt
CCN(CC)S(=O)(=O)c1cccc(NC(=O)COC(=O)c2[nH]c(C)c(C(C)=O)c2C)c1	86*	nt	-19	3	4	nt	88*
O=C1OC(Nc2ncccn2)c2ccccc21 (stereo not given)	-1	-12	1	-6	0	108	nt
Cn1ccnc1SCc1cc(=O)[nH]c2ccccc12	87*	-21	8	-9	0	120	87*
CC(C)(C)c1ccc(C(=O)Nc2cccc([N+](=O)[O-])c2)cc1	95*	121	-10	46	1	80	85*
O=C(Cc1ccc(S(=O)(=O)N2CCOCC2)s1)Nc1cc(C(F)(F)F)cc(C(F)(F)F)c1	69*	-3	-8	34	1	98	78*
CCNC(=O)C1CCCN(C(=O)Cc2cccs2)CC1 (stereo not given)	0	nt	-5	-10	0	nt	nt
COCCn1cnc2c(c1=O)c1nc3ccccc3nc1n2/N=C/c1ccco1	0	-22	26	-3	0	102	nt
O=C1CC(=O)Nc2cc(S(=O)(=O)N3CCOc4ccc(Cl)cc43)ccc2N1	-1	3	48	-30	0	85	nt
Cc1nc2ccccc2cc1OCc1ccc(Cl)cc1	96*	12	-18	24	4	112	104*
CC1CCc2nc3sc4c(c3c(N)c2C1)CCCC4 (stereo not given)	88*	-2	-16	4	2	106	81*
NC(=S)Nc1ccc(Cl)c(Cl)c1	13	16	-2	-4	0	107	nt
CN1CCN(C(=O)c2ccc3c(=O)n(Cc4ccc(Cl)cc4)c(=S)[nH]c3c2)CC1	93*	-8	4	6	2	103	-13	MPTP swell DR=18*;MPTP cs DR=>80
CCCCC(CC)Cn1c(O)c(/C=C2\C=NN=C2c2ccccc2)sc1=S (stereo not given)	55*	459	-7	-35	-1	107	-2	MPTP swell DR=16*;MPTP cs DR=>80
CC1(C(=O)Nc2ccc3c(c2)OCO3)CCN1C(=O)Cc1ccc(-c2ccccc2)cc1 (stereo not given)	74*	nt	-22	27	5	nt	96*
CN(Cc1ccccc1)C1(CNC(=O)CCC(F)(F)F)Cc2ccccc2C1	0	-35	-3	3	0	96	nt
COc1ccc(F)cc1COc1nc(C)nc2ccccc12	1	-15	1	-4	0	97	nt
N#Cc1cccc(C=C(C(=O)c2ccccc2)c2ccccc2)c1	1	nt	nt	33	0	nt	nt
CSC1=C(C#N)C2(CCCC2)C(C#N)=C(N)N1	nt	-5	nt	nt	nt	98	nt
COC(=O)C[C@H]1C[C@H]2c3cc(NS(=O)(=O)c4cccc(OC)c4)ccc3O[C@H]2[C@@H](CO)O1	0	nt	-1	-7	0	nt	nt
O[C@@H](c1cc(C(F)(F)F)nc2c(C(F)(F)F)cccc12)[C@H]1CCCCN1	97*	4	-42	6	1	108	-21
SMILES	MPTP block	SUMO Mot1 rescue	Cardio protect	FAS TE block	aDG glyco act	Yeast superoxide	MPTP counter	others
O=C(Nc1ccc(S(=O)(=O)Nc2ncccn2)cc1)c1cccc([N+](=O)[O-])c1	0	nt	-1	-7	0	nt	nt
C[C@@H]1CN([C@H](C)CO)S(=O)(=O)c2ccc(Br)cc2O[C@H]1CN(C)C(=O)Cc1ccccn1	0	nt	8	-5	0	nt	nt
CC(OC(=O)c1cccc(S(=O)(=O)Nc2cccc(C(F)(F)F)c2)c1)C(=O)Nc1ccc2c(c1)OCCO2 (stereo not given)	67*	-12	-16	19	0	90	69*
CC(=O)c1c(C)[nH]c(C(=O)CSc2ccc(F)cc2)c1C	90*	186	-15	5	1	107	84*
O=C1NCN(c2ccccc2)C12CCN(CCCC(c1ccc(F)cc1)c1ccc(F)cc1)CC2	100*	-10	-36	26	1	100	-25	MPTP swell DR=7.3*;MPTP cs DR=31*
Cc1ccc(S(=O)ONc2cccc(NOS(=O)c3ccc(C)cc3)c2)cc1 (stereo not given)	2	nt	-4	10	0	nt	nt
COc1cccc(-c2cnc(C(O)c3c(C)ccc4ccccc34)[nH]2)c1 (stereo not given)	0	nt	0	-1	0	nt	nt
CC(CNC(=O)COc1ccccc1)OC(=O)Nc1ccc(Cl)c(Cl)c1 (stereo not given)	89*	5	-2	17	0	107	88*
Clc1cccc(Cl)c1CSc1nnc(CN2CCOCC2)n1-c1ccccc1	2	3	4	-3	0	102	nt
CC1(C)Cc2c(cnn2-c2ccc(F)cc2)C(NC(=O)CN2CCCC2=O)C1 (stereo not given)	0	-19	-7	-4	0	93	nt
Nc1nc2ccc(Cl)cc2cc1C(=O)NCCc1c[nH]c2ccccc12	84*	nt	nt	26	2	nt	91*
CCN1/C(=C/c2ccc3cc(C)ccc3[n+]2CC)Sc2ccccc21	105*	481	-36	-34	2	146	96*
CC(O)CNCCCOc1ccc(Cl)cc1C(C)(C)C (stereo not given)	74*	23	0	-3	1	105	-17	MPTP swell DR=5*;MPTP cs DR=>80
CCCCC[C@@H]1C=C(C(=O)O)[C@H](c2ccc3c(c2)OCO3)N1S(=O)(=O)c1ccc(C)cc1	1	nt	1	-2	0	113	nt
CCN(CC)c1ccc(/C=C2\C(=O)c3ccc(C(=O)O)cc3C2=O)cc1	70*	71	-16	-9	0	114	-33
C[C@@H](NC(=O)[C@@H]1CCCN1C(=O)[C@@H]1CCCN1C(=O)c1ccc(Cl)cc1)c1ccccc1	-2	nt	nt	-10	0	nt	nt
